In PubChem BioAssay (Tox21):
Values without a mark were called inactive. Records with an inconclusive call do not appear. Where a call stands in place of a potency, no number is given. Activity calls are given as the source filed them. Unless noted, the call rests on the fitted dose curve; in most records, active means well fitted curve in the direction sought with a large enough effect in the repeat runs; inconclusive means weak or mixed curves; inactive means no such curve, though single readings can be large; an effect the other way counts as inactive or inconclusive.

Assays:
[1] = qHTS assay to identify small molecule agonists of the progesterone receptor (PR) signaling pathway - cell viability counter screen (AID 1346799; calls by dose curve; further: nearly all actives have a fitted effect of over 45% in size)
Procedure, shortened: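 Cytotoxicity in PR-bla HEK293T cells: 16 h compound, 37C; CellTiter-Glo added post-FRET read; luminescence after 30 min RT.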

[2] = qHTS assay to identify small molecule antagonists of the TGF-beta/Smad signaling pathway - cell viability counter screen (AID 1346824); further: nearly all actives have a fitted effect of over 50% in size
Procedure, shortened: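 Cytotoxicity counter-screen run in the same wells as the beta-lactamase Smad reporter read: CellTiter-Glo luminescence after 30 min at room temperature. HEK 293T SBE-bla cells had 5 hr compound exposure at 37 C with TGF-beta1 (0.25 ng/mL stock).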

[3] = qHTS assay to identify small molecule agonists of the TGF-beta/Smad signaling pathway - cell viability counter screen (AID 1346829); further: top concentration of the series differs between compounds; nearly all actives have a fitted effect of over 45% in size
Procedure, shortened: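 Compound-treated SBE-bla HEK 293T cells (5 hr, 37 C) were assessed for viability with CellTiter-Glo in parallel with the reporter read.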

[4] = qHTS assay to identify small molecule agonists of the TGF-beta/Smad signaling pathway (AID 1346859; active means well fitted activation curve with a large enough effect in the signal ratio in the repeat runs, not every such curve was filed as active; the % refers to the signal ratio; further: series mostly up to about 77 µM)
Procedure, shortened: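 Stable Smad binding element-beta-lactamase HEK 293T cells; 5 hr compound exposure at 37 C under 5% CO2; 2 hr room-temperature substrate step; fluorescence excited at 405 nm, collected at 460 nm and 530 nm.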

[5] = molecular target: Thyrotropin-releasing hormone receptor (Homo sapiens) (UniProt P34981); experiment: qHTS assay to identify small molecule antagonists of the thyrotropin-releasing hormone receptor (TRHR) signaling pathway (AID 1346877; active means well fitted inhibition curve with a large enough effect in the repeat runs, not every such curve was filed as active; further: series mostly up to about 51 µM)
Procedure, shortened: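 HEK293/TRHR cells, 18 h, 37 °C; Ca2+ dye 2 h; cpd 5 min RT; TRH 1 nM final; fluorescence read 3 min, 1 s intervals; 15 concs, triplicate.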

[6] = molecular target: Thyrotropin-releasing hormone receptor (Homo sapiens) (UniProt P34981); experiment: qHTS assay to identify small molecule agonists of the thyrotropin-releasing hormone receptor (TRHR) signaling pathway (AID 1346891; calls by dose curve;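 further: HEK293 cells expressing TRHR with calcium dye readout; series mostly up to about 58 µM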)
Procedure, shortened: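 In 1536-format, 1500 TRHR-Hek293 cells per well grew 18 h, took up calcium dye for 2 h at 37 °C, received compound, and were read kinetically; 15-point titrations, triplicates.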

[7] = Caspase-3/7 induction in HepG2 cells by small molecules, qHTS assay (AID 1346978); further: nearly all actives have a fitted effect of over 15% in size
Procedure, shortened: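 Caspase-3/7 induction was measured by Caspase-Glo 3/7 luminescence (30 min, room temperature) after a 17 hr compound exposure of wild-type HepG2 cells seeded at 2,000 per well and pre-incubated 5 hr.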

[8] = Caspase-3/7 induction in CHO-K1 cells by small molecules, qHTS cell viability counter screen (AID 1346979); further: nearly all actives have a fitted effect of over 35% in size; further: potency means the concentration at half of the fitted maximal effect
Procedure, shortened: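 To flag cytotoxic compounds, treated CHO-K1 wild-type cells were given CellTiter-Fluor at 16hr and read fluorescently after 1hr at 37C; the caspase-3/7 luminescence was measured in these same wells.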

[9] = Caspase-3/7 induction in CHO-K1 cells by small molecules, qHTS assay (AID 1346980); further: nearly all actives have a fitted effect of over 15% in size
Procedure, shortened: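 Luminescent Caspase-Glo 3/7 read (30min, room temperature) quantified apoptosis induction. Cells were wild-type CHO-K1, treated with compound for 17hr at 37 C and 5% CO2.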

[10] = molecular target: Nuclear receptor subfamily 1 group I member 2 (Homo sapiens) (UniProt O75469); experiment: Human pregnane X receptor (PXR) small molecule agonists, qHTS assay (AID 1346982); further: nearly all actives have a fitted effect of over 35% in size; further: potency means the concentration at half of the fitted maximal effect
Procedure, shortened: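 HepG2 PXR-Luc reporter line, 5% charcoal-stripped FBS; 5 hr pre-incubation, compound (DMSO) 24 hr at 37 C/5% CO2; ONE-Glo 30 min RT; luminescence read-out.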

[11] = molecular target: Cytochrome P450 2C19 (Homo sapiens) (UniProt P33261); experiment: Cytochrome P450 Family 2 Subfamily C Member 19 (CYP2C19) small molecule antagonists: luciferase reporter qHTS assay (AID 1671197); further: nearly all actives have a fitted effect of over 65% in size; further: potency means the concentration at half of the fitted maximal effect
Procedure, shortened: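 P450-Glo CYP2C19 screening system; proluciferin substrate; DMSO compound stocks; 10 min RT preincubation; NADPH regeneration, 1 h at 37C; luciferin detection reagent, 20 min RT; luminescence as RLU.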

[12] = molecular target: Cytochrome P450 2C9 (Homo sapiens) (UniProt P11712); experiment: Cytochrome P450 Family 2 Subfamily C Member 9 (CYP2C9) small molecule antagonists: luciferase reporter qHTS assay (AID 1671198); further: nearly all actives have a fitted effect of over 50% in size; further: potency means the concentration at half of the fitted maximal effect
Procedure, shortened: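 Enzyme-substrate mix preincubated with compound 10 min at room temperature; reaction started with NADPH regeneration solution, 1 h 37C. Luminescent luciferin product read after 20 min detection reagent.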

[13] = molecular target: Voltage-gated inwardly rectifying potassium channel KCNH2 (Homo sapiens) (UniProt Q12809); experiment: Human Ether-a-go-go-Related Gene (hERG) channel small molecule antagonists: fluorescence cell-based qHTS assay (AID 1671200); further: nearly all actives have a fitted effect of over 50% in size; further: potency means the concentration at half of the fitted maximal effect
Procedure, shortened: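 Measured: Tl+ flux via fluorescence (480/540 nm) in hERG-expressing U2OS cells after 1 h dye loading at room temperature.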

[14] = Human pregnane X receptor (PXR) small molecule agonists, qHTS cell viability counter screen (AID 1346977); further: nearly all actives have a fitted effect of over 50% in size
Procedure, shortened: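 Readout is CellTiter-Fluor fluorescence from PXR-Luc HepG2 cells. Plated cells rested 5hr, then were treated with compounds for 24hr at 37C and 5% CO2, with reagent present during the last hour.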

[15] = Caspase-3/7 induction in HepG2 cells by small molecules, qHTS cell viability counter screen (AID 1346981); further: series mostly up to about 92 µM; nearly all actives have a fitted effect of over 30% in size
Procedure, shortened: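 Fluorescence read-out of live-cell protease activity (CellTiter-Fluor) after 1 hr with reagent. This was measured in the same wells as the caspase-3/7 luminescence, on HepG2 cells exposed to DMSO-dissolved compounds for 16 hr at 37 C.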

[16] = molecular target: Cytochrome P450 1A2 (Homo sapiens) (UniProt P05177); experiment: Cytochrome P450 Family 1 Subfamily A Member 2 (CYP1A2) small molecule antagonists: luciferase reporter qHTS assay (AID 1671199); further: nearly all actives have a fitted effect of over 50% in size; further: potency means the concentration at half of the fitted maximal effect
Procedure, shortened: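 Luminescence readout (relative luminescence units) after luciferin detection reagent, 20 min RT. Preceded by 1 h room-temperature CYP1A2 reaction with NADPH regeneration solution following 10 min compound preincubation with enzyme and proluciferin substrate. Furafylline positive control.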

[17] = molecular target: Cytochrome P450 2D6 (Homo sapiens) (UniProt P10635); experiment: Cytochrome P450 Family 2 Subfamily D Member 6 (CYP2D6) small molecule antagonists: luciferase reporter qHTS assay (AID 1671196); further: nearly all actives have a fitted effect of over 50% in size; further: potency means the concentration at half of the fitted maximal effect
Procedure, shortened: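 Luminogenic proluciferin substrate, CYP2D6 enzyme; 10 min RT preincubation with compound, NADPH regeneration system added, 1 h RT. Stop/detection reagent, 20 min RT, luminescence read (RLU). Signal proportional to CYP activity.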

Voltage-gated inwardly rectifying potassium channel KCNH2 (Homo sapiens), sequence (Q12809 whole entry, looked up): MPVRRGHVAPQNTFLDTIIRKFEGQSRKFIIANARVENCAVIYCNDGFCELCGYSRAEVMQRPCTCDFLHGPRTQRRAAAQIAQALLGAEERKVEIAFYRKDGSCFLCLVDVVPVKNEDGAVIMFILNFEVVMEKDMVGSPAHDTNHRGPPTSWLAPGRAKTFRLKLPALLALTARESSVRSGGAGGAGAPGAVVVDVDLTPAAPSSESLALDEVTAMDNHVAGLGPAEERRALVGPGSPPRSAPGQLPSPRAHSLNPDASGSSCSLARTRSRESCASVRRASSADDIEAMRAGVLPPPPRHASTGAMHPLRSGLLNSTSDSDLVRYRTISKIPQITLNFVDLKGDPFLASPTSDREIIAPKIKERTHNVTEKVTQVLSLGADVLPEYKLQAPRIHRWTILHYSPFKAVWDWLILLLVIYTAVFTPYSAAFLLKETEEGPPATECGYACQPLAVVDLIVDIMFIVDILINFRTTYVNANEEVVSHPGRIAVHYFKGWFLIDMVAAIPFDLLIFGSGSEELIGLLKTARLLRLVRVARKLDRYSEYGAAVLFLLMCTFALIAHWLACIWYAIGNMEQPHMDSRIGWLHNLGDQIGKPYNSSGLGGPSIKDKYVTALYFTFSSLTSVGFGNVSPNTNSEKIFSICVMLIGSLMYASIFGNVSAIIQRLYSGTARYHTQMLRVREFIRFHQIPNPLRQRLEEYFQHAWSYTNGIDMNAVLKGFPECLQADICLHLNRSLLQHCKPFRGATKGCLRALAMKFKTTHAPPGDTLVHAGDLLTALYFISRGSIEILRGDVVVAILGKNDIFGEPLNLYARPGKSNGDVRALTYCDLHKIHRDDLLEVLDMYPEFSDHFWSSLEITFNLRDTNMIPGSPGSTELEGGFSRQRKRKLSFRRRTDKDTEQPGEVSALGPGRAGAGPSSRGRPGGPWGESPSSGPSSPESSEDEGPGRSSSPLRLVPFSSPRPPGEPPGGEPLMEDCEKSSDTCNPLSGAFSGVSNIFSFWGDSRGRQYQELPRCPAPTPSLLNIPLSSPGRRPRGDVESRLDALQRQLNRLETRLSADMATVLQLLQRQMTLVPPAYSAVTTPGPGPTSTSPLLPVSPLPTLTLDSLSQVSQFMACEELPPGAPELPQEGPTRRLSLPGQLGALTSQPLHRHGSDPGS
Thyrotropin-releasing hormone receptor (Homo sapiens), sequence (P34981 whole entry, looked up): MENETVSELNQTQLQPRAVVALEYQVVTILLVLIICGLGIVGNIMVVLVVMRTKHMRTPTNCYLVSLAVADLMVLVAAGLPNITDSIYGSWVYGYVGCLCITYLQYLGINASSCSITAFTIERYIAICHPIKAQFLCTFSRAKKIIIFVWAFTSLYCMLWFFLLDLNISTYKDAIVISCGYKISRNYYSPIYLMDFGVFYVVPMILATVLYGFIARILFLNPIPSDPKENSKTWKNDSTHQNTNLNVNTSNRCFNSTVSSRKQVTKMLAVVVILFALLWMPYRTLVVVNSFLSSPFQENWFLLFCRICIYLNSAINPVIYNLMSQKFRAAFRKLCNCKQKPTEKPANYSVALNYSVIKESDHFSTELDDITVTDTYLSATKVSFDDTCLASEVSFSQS
Cytochrome P450 2C9 (Homo sapiens), sequence (P11712 whole entry, looked up): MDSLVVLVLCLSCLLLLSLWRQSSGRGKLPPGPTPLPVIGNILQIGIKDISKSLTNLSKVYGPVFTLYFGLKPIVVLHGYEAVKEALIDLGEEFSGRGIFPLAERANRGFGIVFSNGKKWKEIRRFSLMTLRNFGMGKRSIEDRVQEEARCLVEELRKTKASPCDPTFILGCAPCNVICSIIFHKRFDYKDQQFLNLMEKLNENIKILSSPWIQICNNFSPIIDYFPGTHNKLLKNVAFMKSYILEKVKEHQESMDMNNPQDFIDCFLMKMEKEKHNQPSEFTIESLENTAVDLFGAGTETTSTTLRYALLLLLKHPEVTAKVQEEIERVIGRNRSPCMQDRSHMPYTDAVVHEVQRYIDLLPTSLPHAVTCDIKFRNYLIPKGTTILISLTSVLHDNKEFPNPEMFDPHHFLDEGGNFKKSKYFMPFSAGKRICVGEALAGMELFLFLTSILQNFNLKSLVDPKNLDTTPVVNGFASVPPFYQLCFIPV
Cytochrome P450 2D6 (Homo sapiens), sequence (P10635 whole entry, looked up): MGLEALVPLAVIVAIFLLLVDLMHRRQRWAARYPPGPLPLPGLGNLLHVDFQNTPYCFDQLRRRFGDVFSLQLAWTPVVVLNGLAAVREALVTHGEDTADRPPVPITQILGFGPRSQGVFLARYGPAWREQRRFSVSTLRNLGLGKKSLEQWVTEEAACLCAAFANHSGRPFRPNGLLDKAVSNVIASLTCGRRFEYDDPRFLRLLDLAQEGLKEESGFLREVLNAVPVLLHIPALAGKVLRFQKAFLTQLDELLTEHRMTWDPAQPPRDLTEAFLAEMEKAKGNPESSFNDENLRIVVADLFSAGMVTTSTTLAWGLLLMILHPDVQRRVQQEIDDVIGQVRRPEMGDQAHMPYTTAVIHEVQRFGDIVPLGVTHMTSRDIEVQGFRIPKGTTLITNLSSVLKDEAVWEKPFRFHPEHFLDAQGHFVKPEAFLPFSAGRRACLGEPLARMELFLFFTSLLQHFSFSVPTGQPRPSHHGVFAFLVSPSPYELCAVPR
Cytochrome P450 2C19 (Homo sapiens), sequence (P33261 whole entry, looked up): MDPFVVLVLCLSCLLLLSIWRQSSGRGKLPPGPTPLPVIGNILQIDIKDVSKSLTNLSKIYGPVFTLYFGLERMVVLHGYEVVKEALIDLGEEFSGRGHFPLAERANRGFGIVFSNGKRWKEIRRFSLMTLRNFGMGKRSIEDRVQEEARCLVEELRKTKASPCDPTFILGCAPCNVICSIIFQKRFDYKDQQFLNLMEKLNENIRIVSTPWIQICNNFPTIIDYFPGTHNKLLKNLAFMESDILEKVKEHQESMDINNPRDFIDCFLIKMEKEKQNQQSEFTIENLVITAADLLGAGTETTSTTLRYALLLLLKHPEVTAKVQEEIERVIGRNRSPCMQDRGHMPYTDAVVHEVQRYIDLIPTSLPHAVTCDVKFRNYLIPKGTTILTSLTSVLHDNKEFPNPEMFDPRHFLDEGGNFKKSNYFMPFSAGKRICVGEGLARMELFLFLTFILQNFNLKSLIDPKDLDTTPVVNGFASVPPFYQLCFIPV
Cytochrome P450 1A2 (Homo sapiens), sequence (P05177 whole entry, looked up): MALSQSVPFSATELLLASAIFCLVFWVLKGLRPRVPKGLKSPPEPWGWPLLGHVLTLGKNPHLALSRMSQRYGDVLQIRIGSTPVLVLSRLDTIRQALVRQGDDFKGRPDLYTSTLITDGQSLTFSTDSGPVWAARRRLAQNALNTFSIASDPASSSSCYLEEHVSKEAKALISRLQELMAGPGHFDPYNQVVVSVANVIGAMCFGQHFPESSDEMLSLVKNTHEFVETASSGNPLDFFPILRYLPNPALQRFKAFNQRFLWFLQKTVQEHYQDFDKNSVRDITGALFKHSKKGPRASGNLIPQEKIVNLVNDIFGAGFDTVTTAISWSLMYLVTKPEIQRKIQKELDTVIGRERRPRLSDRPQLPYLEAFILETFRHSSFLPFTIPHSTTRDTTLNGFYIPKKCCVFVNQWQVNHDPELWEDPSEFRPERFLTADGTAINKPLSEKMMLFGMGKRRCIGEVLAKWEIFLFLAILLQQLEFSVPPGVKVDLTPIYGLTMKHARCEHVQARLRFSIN
Nuclear receptor subfamily 1 group I member 2 (Homo sapiens), sequence (O75469 whole entry, looked up): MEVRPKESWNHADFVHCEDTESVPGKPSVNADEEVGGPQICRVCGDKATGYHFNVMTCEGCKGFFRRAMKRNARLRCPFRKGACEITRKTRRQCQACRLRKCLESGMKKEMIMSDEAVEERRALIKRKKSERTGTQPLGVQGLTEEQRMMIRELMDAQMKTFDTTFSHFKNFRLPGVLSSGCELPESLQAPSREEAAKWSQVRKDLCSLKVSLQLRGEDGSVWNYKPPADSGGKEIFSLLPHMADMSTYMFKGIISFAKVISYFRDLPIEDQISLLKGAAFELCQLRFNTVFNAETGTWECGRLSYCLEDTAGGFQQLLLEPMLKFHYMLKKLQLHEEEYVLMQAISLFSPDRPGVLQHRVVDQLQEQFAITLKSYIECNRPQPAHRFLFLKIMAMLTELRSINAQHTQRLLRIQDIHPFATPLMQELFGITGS

Compound | Potency [1] | Potency [2] | Potency [3] | outcome [4] | Potency [5] | Potency [6] | Potency [7] | Potency [8] | Potency [9] | Potency [10] | Potency [11] | Potency [12] | Potency [13] | Potency [14] | Potency [15] | Potency [16] | Potency [17]
CC(C)(c1ccc(Oc2ccc(N)cc2)cc1)c1ccc(Oc2ccc(N)cc2)cc1 | inactive | inactive | inactive | inactive | inactive | inactive | inactive | 48.6 µM (active) | inactive | 61.1 µM (active) | 7.96 µM (active) | 2.52 µM (active) | inactive | – | – | – | –
C/C(=C\c1ccc(C(=O)O)cc1)c1ccc2c(c1)C(C)(C)CCC2(C)C | inactive | inactive | inactive | inactive | – | – | inactive | inactive | inactive | inactive | – | inactive | inactive | inactive | inactive | inactive | –
CCN(CC)c1ccc(C=O)cc1 | inactive | inactive | inactive | inactive | inactive | inactive | inactive | inactive | inactive | – | 15.9 µM (active) | inactive | inactive | – | inactive | 5.64 µM (active) | inactive
CC1=C(/C=C/C(C)=C/C=C/C(C)=C\C(=O)O)C(C)(C)CCC1 | inactive | inactive | inactive | inactive | inactive | – | inactive | – | – | 34.5 µM (active) | 40 µM (active) | 40 µM (active) | – | inactive | inactive | 40 µM (active) | –
CC(C=O)c1ccccc1 (centres undefined) | inactive | inactive | inactive | inactive | inactive | – | inactive | inactive | inactive | inactive | 79.6 µM (active) | – | inactive | inactive | inactive | – | inactive
Cc1ccc2n[nH]nc2c1 | inactive | inactive | inactive | inactive | inactive | inactive | inactive | inactive | inactive | inactive | – | inactive | inactive | – | inactive | – | –
C=C1CC[C@H]2O[C@]2(C)CC[C@@H]2[C@@H]1CC2(C)C | inactive | inactive | inactive | inactive | – | – | inactive | inactive | inactive | inactive | inactive | inactive | inactive | inactive | inactive | – | –
CC(Cc1ccc(O)c(O)c1)C(C)Cc1ccc(O)c(O)c1 (centres undefined) | inactive | inactive | inactive | inactive | – | – | inactive | 54.5 µM (active) | inactive | 21.7 µM (active) | 35.6 µM (active) | 12.6 µM (active) | – | inactive | – | inactive | inactive
C=CC(=O)OCC(Br)CBr (centres undefined) | inactive | inactive | inactive | inactive | – | – | inactive | – | inactive | inactive | inactive | inactive | inactive | inactive | inactive | inactive | inactive
CCn1c2ccccc2c2ccccc21 | inactive | inactive | inactive | inactive | inactive | – | inactive | inactive | inactive | inactive | 22.4 µM (active) | – | inactive | inactive | inactive | – | –
CC(c1cc(C(C)(C)C)cc(C(C)(C)C)c1O)c1cc(C(C)(C)C)cc(C(C)(C)C)c1O | inactive | inactive | inactive | inactive | inactive | inactive | inactive | – | inactive | inactive | 31.7 µM (active) | – | inactive | – | inactive | inactive | inactive
CCOC(=O)C1=NN(c2ccc(Cl)cc2Cl)C(C)(C(=O)OCC)C1 (centres undefined) | inactive | inactive | inactive | inactive | inactive | – | inactive | inactive | inactive | 54.5 µM (active) | 2.52 µM (active) | – | 43.6 µM (active) | inactive | inactive | – | 39.9 µM (active)
Cc1cc(C)c(O)c(C(C)(C)C)c1 | inactive | inactive | inactive | inactive | – | – | – | – | inactive | inactive | – | – | inactive | inactive | inactive | 31.7 µM (active) | inactive
C=CC(C)(C)O | inactive | inactive | inactive | inactive | – | – | inactive | inactive | inactive | inactive | inactive | – | inactive | inactive | inactive | inactive | inactive
CCOC=C(C(=O)OCC)C(=O)OCC | inactive | inactive | inactive | inactive | inactive | – | inactive | inactive | inactive | inactive | inactive | inactive | inactive | inactive | inactive | inactive | –
CCN(CCC#N)c1ccc(N=Nc2ccc([N+](=O)[O-])cc2)cc1 | inactive | inactive | inactive | inactive | inactive | – | inactive | inactive | inactive | 6.11 µM (active) | inactive | inactive | inactive | – | inactive | inactive | –
NC(=O)c1ccccc1Cl | inactive | inactive | inactive | inactive | – | – | inactive | inactive | inactive | inactive | – | inactive | inactive | inactive | inactive | inactive | inactive
